Source: PubChem BioAssay AID1508625 (Wald Lab, School of Medicine, Case Western Reserve …, 2021)

Assay: enhancers of NK cell killing of ovarian tumor cells, primary screen, imaging, OVCAR3, primary NK cells, calcein-AM imaging (AID 1508625);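 also: compound given to NK cells 16 h before adding targets at 1.5 to 1 ratio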
Conditions: OVCAR3 lysis by primary NK cells, at 5 µM; z-score: measured here: robust Z-score, single-point normalisation

| SMILES | corrected activity, negative = more killing [%] | z-score |
| --- | --- | --- |
| Cc1cccn2c(=O)c3cc(C(=O)N(CC(C)C)CC(C)C)sc3nc12 | -8.5 | -2.41 |
| Cn1c(SCC(=O)Nc2cccc3ccccc23)nc2c([nH]c3ccccc32)c1=O | -9.34 | -2.32 |
| COCCNCCCSc1ccc(Cl)cc1 | -1.98 | -0.737 |
| CCCCSc1nc2c([nH]c3ccccc32)c(=O)n1-c1ccc(F)cc1 | -4.96 | -1.23 |
| O=C1OC(c2ccccc2Cl)=NC1=Cc1ccccc1F | -3.5 | -1.49 |
| N[n+]1cnn(CC(=O)c2ccccc2)c1 | -7.75 | -2.46 |
| COc1ccc(N2CCN(C(=O)c3ccc4ccccc4n3)CC2)cc1 | -1.53 | -0.85 |
| Cc1[nH]c2ccc(-c3n[nH]c(=S)n3C)cc2c1C | -0.764 | -0.278 |
| Cc1noc(C)c1S(=O)(=O)Nc1ccc(C(=O)Nc2cccc(Cl)c2)cc1 | -7.43 | -1.82 |
| Cc1cc(OCCN2CCCCCC2)ccc1[N+](=O)[O-] | -3.28 | -1.82 |
| CCOc1cc(C(=S)N2CCCCC2)ccc1OC(=O)c1ccc([N+](=O)[O-])cc1 | 0.525 | 0.163 |
| CCC(=O)Nc1ccc(Cl)c(NC(=O)COc2ccc(Br)cc2)c1 | -0.00546 | -0.00304 |
| CCC(Cc1ccccc1)NS(=O)(=O)c1ccc(F)c(C(=O)Nc2ccc(C)c(F)c2)c1 (configuration not stated) | -2.04 | -0.551 |
| CCc1ccccc1N1C(=O)C2C(c3ccc(Br)cc3)OC3(C(=O)c4ccccc4C3=O)C2C1=O (configuration not stated) | 0.455 | 0.141 |
| COc1ccc(OC(C)C(=O)Nc2ccc(Br)cc2)cc1 (configuration not stated) | -7.07 | -2.19 |
| Cc1ccc(Nc2nc(C)cc(C)c2C(N)=O)cc1 | -3.73 | -1.66 |
